According to the supplement of paper PMC11732987, “Enantioselective OTUD7B fragment discovery through chemoproteomics screening and high-throughput optimisation” (Communications Chemistry, 2025):

Columns and labels:
Assay in all cases: log2 ratio of Biotin-Ahx-Ub-VS probe labelling (fragment/DMSO); higher = less target engagement (more negative = stronger competition), active = hit call of the paper (q ≤ 0.05, log2 ratio ≤ -1)
Conditions in all cases: compound concentration: 200 uM; treatment time: 3 h
USP42 = molecular target: T1, USP42 (UniProt Q9H9J4)
T1 sequence (whole entry): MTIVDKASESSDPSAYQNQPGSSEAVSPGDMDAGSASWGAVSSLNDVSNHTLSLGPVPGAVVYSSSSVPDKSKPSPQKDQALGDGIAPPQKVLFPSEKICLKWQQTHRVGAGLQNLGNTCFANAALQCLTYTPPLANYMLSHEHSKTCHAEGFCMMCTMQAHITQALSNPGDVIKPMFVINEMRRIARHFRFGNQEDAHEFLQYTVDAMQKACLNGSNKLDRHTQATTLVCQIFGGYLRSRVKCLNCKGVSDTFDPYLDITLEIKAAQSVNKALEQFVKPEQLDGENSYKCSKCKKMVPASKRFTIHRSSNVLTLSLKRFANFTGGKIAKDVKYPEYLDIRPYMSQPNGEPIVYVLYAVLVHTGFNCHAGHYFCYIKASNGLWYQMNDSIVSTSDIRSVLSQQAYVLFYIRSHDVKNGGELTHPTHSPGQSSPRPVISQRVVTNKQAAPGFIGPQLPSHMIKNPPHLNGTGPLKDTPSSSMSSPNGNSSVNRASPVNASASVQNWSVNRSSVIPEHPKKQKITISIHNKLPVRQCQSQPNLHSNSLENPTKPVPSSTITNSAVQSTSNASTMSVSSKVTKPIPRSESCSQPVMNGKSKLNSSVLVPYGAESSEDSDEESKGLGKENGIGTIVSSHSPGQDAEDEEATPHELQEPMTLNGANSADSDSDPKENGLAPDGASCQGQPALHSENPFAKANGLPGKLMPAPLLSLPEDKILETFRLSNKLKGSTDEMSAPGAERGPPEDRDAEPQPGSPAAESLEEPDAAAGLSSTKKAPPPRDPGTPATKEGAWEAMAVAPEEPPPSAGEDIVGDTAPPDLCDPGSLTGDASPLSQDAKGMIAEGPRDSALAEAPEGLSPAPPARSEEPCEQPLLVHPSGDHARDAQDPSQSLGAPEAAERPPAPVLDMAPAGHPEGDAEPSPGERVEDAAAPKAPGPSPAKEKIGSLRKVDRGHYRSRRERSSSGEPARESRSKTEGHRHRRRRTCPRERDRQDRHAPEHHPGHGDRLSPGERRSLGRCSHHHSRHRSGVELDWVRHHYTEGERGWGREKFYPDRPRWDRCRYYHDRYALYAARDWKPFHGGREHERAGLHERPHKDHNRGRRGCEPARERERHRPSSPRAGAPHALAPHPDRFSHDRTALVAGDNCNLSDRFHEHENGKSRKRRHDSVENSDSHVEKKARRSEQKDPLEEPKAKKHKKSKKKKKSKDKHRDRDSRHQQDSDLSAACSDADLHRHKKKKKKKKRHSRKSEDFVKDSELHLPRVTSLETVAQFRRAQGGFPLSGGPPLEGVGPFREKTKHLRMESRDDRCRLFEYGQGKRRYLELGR
Procedure, shortened: (§1)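 HEK293T lysate (495 µg per sample, in Tris/CHAPS/IGEPAL buffer with protease inhibitors) was treated in triplicate with fragment at 200 µM or with DMSO for 3 h. It was then treated with Biotin-Ahx-Ub-VS (0.5 µM final) for 1 h. Labelled DUBs were NeutrAvidin-enriched, digested with LysC and trypsin, and run by diaPASEF LC-MS/MS. Spectronaut label-free quantities were global-median-normalised. Values are average log2 ratios fragment/DMSO by unpaired t-test, using proteins with ≥2 unique peptides.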

USP46 = USP46 (UniProt P62068)
Procedure, shortened: as §1

USP47 = molecular target: T2, USP47 (UniProt Q96K76)
T2 sequence (whole entry): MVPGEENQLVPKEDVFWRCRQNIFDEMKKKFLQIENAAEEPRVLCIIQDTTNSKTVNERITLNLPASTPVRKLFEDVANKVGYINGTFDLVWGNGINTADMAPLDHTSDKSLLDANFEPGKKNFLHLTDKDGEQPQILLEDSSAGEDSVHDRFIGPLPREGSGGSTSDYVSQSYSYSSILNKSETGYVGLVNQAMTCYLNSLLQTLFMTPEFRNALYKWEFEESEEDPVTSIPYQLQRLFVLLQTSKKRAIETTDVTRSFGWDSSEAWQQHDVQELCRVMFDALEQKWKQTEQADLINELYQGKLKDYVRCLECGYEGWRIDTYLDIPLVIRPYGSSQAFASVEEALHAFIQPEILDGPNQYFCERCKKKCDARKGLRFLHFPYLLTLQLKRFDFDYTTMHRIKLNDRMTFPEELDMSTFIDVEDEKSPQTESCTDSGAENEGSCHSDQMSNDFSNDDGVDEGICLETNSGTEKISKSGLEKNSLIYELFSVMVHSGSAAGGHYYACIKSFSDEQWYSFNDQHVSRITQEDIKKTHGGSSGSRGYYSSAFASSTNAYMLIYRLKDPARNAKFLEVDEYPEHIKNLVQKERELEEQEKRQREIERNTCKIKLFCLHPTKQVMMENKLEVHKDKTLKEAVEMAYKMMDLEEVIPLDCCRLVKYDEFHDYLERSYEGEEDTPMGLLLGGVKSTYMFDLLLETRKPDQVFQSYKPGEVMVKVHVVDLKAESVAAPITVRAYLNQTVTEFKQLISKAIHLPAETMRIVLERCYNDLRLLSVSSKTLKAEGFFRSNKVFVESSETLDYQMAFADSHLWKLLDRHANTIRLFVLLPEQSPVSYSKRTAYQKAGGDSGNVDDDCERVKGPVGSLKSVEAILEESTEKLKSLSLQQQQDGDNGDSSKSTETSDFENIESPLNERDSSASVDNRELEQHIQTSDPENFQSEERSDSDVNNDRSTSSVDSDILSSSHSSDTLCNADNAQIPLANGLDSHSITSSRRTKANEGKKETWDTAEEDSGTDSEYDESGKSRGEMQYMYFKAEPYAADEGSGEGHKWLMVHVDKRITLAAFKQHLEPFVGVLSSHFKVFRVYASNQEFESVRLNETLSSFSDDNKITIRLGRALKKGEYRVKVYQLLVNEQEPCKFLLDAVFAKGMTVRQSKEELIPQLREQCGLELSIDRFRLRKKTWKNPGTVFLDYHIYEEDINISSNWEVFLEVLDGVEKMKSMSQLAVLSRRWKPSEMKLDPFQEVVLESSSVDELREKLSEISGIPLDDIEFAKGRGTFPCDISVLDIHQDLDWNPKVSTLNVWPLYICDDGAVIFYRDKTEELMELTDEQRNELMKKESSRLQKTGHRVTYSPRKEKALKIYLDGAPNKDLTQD
Procedure, shortened: as §1

USP48 = molecular target: T3, USP48 (UniProt Q86UV5)
T3 sequence (whole entry): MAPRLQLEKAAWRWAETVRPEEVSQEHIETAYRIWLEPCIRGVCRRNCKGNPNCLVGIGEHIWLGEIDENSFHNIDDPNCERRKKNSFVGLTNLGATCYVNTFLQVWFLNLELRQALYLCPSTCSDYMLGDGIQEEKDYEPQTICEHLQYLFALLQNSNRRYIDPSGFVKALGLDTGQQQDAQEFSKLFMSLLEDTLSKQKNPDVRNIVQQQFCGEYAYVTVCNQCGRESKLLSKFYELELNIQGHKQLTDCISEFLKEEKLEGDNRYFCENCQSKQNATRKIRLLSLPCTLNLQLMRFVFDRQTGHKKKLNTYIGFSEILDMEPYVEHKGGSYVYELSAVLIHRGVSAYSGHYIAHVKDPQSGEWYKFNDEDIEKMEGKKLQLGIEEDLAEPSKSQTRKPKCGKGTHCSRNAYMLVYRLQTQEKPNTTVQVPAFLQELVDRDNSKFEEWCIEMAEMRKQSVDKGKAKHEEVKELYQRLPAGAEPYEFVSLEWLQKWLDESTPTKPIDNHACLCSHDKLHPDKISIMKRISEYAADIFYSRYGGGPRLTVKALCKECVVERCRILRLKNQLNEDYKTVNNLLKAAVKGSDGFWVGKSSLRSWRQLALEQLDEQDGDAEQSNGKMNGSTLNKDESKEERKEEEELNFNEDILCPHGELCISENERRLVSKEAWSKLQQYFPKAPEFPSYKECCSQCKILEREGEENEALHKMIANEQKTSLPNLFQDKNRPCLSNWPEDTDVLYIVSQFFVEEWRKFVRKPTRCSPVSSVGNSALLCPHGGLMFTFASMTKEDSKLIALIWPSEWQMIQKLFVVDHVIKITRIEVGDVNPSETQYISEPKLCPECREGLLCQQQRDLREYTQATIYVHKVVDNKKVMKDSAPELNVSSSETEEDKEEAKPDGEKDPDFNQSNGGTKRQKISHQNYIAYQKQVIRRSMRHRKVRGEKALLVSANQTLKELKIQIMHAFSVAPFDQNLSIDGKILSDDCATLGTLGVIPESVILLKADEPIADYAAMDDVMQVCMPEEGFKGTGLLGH
Procedure, shortened: as §1

USP5 = molecular target: T4, USP5 (UniProt P45974)
T4 sequence (whole entry): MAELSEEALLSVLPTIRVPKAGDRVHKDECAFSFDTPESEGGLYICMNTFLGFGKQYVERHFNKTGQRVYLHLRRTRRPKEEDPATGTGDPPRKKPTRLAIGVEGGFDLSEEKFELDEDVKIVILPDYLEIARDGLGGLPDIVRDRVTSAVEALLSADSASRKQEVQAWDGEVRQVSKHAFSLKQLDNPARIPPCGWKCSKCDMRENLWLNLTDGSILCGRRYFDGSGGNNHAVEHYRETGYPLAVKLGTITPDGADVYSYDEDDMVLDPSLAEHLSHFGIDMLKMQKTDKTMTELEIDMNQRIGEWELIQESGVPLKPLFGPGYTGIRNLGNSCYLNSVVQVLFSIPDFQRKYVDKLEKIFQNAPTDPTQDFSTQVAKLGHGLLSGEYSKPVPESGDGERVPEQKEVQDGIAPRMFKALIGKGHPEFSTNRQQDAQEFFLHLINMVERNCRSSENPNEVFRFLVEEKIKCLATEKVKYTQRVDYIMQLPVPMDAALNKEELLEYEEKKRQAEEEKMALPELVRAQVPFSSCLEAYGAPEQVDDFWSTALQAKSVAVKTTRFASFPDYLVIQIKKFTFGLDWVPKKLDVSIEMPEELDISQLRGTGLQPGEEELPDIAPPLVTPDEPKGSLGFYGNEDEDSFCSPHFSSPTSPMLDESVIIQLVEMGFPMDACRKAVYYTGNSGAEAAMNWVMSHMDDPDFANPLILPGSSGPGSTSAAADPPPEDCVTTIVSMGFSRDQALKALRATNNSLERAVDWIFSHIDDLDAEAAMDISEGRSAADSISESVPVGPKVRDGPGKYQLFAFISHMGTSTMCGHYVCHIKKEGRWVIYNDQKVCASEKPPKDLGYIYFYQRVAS
Procedure, shortened: as §1

USP54 = USP54 (UniProt Q70EL1)
Procedure, shortened: as §1

USP7 = USP7 (UniProt Q93009)
Procedure, shortened: as §1

USP8 = molecular target: T5, USP8 (UniProt P40818)
T5 sequence (whole entry): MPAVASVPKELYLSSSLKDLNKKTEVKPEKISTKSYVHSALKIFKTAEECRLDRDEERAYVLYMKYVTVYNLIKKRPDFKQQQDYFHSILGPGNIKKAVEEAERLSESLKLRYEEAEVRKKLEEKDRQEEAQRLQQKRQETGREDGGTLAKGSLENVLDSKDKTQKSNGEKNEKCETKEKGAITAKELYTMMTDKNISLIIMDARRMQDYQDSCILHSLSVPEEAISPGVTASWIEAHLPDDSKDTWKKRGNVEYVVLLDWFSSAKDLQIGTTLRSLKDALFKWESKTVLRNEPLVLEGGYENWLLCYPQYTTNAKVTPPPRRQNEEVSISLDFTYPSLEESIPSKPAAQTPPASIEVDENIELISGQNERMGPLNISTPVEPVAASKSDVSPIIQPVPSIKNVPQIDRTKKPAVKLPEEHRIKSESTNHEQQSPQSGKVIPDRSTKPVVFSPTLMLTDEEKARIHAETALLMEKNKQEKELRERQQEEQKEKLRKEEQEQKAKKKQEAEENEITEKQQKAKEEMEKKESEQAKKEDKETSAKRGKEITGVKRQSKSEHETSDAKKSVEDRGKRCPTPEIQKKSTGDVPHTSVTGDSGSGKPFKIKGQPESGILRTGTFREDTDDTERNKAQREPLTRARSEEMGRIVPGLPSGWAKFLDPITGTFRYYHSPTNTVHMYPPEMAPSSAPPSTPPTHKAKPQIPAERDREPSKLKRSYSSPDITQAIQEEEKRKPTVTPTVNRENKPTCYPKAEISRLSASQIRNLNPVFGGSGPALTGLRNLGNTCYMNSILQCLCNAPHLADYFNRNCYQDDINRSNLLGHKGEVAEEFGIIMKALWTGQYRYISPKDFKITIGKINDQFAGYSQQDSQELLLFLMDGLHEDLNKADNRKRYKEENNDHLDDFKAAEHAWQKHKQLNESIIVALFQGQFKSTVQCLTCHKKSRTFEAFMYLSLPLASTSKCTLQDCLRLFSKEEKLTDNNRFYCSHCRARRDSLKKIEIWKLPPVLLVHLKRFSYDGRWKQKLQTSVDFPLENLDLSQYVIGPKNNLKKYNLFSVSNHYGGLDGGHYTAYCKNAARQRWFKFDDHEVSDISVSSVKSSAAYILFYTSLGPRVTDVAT
Procedure, shortened: as §1

USP9X = USP9X (UniProt Q93008)
Procedure, shortened: as §1

UniProt O00487 = molecular target: UniProt O00487
Procedure, shortened: as §1

Measured: log2 ratio of Biotin-Ahx-Ub-VS probe labelling

Chain of USP7 (Q93009 whole entry, looked up): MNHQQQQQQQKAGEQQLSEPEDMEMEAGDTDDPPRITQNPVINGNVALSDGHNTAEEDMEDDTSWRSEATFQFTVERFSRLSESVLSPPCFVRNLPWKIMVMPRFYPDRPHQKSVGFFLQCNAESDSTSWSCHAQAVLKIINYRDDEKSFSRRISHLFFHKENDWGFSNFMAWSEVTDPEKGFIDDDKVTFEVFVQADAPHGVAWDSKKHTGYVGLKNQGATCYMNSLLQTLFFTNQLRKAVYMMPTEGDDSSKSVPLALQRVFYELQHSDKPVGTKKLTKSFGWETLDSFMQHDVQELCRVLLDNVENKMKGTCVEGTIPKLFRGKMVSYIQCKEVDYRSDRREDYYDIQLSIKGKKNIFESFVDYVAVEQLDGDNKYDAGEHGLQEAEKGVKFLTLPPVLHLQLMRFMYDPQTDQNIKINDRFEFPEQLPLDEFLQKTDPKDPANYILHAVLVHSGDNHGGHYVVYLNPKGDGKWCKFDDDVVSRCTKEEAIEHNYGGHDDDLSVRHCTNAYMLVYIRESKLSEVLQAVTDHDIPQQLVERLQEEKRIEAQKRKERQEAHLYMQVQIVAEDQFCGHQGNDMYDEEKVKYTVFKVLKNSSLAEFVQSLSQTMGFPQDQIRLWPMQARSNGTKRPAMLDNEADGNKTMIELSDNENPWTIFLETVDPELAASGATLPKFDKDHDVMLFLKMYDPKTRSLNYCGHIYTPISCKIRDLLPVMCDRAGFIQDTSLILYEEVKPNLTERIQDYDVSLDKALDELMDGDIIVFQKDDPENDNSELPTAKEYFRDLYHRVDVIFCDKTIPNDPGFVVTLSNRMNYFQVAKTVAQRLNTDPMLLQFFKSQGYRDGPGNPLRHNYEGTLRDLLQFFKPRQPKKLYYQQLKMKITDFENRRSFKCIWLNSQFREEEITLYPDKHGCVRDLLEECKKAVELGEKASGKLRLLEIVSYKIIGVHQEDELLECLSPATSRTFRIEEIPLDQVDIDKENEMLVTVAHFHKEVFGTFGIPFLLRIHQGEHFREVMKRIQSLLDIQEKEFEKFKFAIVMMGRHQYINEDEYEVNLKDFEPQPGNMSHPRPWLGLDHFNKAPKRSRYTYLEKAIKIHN
Chain of USP46 (P62068 whole entry): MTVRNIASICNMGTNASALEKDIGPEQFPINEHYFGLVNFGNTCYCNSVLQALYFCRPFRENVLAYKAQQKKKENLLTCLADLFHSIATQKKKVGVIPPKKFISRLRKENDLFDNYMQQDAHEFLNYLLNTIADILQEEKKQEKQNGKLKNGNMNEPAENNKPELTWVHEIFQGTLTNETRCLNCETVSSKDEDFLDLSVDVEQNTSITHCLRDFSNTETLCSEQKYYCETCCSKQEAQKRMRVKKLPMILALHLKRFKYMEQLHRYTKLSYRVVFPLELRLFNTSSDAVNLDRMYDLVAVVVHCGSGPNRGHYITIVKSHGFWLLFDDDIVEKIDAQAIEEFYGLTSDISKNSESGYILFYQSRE
Chain of USP9X (Q93008 whole entry): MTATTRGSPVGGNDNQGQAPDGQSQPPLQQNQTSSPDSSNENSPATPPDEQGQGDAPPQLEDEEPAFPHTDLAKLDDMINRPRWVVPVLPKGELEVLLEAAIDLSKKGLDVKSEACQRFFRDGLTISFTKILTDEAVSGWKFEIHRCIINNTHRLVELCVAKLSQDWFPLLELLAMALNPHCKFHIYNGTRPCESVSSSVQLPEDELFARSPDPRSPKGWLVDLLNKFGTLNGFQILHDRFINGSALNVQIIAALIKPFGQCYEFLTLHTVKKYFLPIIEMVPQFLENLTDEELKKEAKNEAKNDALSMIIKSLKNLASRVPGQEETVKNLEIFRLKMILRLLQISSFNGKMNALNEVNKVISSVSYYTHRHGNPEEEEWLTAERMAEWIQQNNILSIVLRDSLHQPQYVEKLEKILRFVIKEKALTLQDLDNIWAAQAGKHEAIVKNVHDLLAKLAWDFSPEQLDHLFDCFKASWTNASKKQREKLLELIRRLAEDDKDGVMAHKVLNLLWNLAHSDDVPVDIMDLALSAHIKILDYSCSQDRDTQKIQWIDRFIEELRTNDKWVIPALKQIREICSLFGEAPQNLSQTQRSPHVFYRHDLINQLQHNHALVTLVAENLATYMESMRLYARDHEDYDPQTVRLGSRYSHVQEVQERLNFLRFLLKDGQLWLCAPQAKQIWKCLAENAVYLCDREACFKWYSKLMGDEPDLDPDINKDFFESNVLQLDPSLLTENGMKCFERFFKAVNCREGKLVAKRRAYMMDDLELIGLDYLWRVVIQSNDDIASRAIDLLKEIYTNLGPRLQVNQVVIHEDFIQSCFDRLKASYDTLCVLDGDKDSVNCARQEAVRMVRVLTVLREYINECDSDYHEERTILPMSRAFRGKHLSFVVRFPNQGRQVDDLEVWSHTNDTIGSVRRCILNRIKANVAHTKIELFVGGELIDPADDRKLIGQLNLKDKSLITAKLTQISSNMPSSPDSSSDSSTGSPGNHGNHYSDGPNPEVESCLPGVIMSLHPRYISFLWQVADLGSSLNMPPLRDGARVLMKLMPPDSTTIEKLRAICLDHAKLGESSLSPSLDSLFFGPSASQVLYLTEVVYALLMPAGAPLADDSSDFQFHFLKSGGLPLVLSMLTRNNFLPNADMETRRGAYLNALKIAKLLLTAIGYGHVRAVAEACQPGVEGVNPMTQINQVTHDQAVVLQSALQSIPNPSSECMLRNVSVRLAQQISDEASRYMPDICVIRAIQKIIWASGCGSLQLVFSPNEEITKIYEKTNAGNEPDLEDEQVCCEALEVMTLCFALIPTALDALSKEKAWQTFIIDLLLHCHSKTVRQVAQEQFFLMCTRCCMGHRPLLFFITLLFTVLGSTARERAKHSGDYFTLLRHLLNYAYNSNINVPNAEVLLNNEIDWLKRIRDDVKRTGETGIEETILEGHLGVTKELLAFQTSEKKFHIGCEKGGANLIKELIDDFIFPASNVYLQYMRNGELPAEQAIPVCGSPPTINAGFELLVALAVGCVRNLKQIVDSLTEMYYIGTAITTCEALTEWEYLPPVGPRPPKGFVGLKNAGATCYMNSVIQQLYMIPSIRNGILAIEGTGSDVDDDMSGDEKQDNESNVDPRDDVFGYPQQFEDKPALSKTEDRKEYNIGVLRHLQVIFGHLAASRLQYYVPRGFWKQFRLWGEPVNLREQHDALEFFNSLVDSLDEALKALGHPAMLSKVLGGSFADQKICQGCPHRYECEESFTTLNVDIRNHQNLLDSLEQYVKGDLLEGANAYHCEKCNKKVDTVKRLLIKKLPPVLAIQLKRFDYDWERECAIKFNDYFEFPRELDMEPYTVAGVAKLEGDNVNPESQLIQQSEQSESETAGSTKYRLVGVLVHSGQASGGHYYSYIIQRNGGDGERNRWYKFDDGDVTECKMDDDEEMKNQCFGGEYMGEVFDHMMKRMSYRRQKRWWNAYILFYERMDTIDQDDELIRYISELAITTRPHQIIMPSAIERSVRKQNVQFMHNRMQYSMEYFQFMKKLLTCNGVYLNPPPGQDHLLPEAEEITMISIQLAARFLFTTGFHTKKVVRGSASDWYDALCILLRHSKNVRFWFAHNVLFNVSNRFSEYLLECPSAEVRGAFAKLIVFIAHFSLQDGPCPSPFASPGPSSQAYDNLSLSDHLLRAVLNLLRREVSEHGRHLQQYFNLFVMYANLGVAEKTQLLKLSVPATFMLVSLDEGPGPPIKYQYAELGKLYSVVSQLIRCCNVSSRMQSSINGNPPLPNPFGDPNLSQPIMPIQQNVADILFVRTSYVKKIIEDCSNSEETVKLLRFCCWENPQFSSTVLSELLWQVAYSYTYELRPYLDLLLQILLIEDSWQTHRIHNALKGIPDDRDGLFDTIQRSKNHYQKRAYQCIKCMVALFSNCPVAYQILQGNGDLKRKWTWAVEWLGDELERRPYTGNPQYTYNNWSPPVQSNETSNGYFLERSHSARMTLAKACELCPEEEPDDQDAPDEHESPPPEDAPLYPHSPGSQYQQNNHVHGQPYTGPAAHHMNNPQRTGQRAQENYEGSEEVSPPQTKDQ
Chain of UniProt O00487 (O00487 whole entry): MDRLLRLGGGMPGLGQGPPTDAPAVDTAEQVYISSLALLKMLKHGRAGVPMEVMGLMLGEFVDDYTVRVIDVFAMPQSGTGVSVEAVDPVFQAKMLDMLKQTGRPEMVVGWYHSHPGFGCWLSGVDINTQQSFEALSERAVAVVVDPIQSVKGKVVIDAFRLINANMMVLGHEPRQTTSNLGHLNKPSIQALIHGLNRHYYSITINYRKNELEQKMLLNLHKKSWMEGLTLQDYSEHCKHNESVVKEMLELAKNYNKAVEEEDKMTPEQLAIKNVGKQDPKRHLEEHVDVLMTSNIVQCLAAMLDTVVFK

CC(NC(=O)CCl)c1cccc2ccccc12 (stereo not given)
inactive: USP42 -0.241 | USP46 0.159 | USP47 -0.308 | USP48 -0.368 | USP5 0.225 | USP54 0.115 | USP7 -0.339 | USP8 -0.651 | USP9X -0.285 | UniProt O00487 -0.0949
